# Assay results taken from PubChem BioAssay (NCATS).
# Inconclusive results are not listed. Activity calls are given as the source filed them. The call rests on the fitted dose curve; in most records, active means well fitted cell-killing curve with a large enough effect; inconclusive means small, poorly fitted or top-dose-only effect; inactive means no such curve, though single readings can be large or run the other way.
# Experiment: qHTS of pediatric cancer cell lines to identify multiple opportunities for drug repurposing: Primary screen for LAN-5 cells (AID 1347100)
# Conditions: LAN-5 neuroblastoma viability, CellTiter-Glo luminescence, 48 h; series mostly up to 46 µM; activity change, negative = cytotoxic: at the top concentration
# Text: Drug repurposing or repositioning has been offered as a strategy for drug development in oncology programs. This approach has special potential for childhood cancers and other rare or orphan diseases, where the expected return on new drug development has been a disincentive to pharmaceuticals.
# In this project we exploit the poly-pharmacology of drugs to discover new indications via phenotypic screening of a panel of 19 well-characterized cell lines derived from solid tumors seen in children and adolescents. The goal is to identify approved drugs with previously unrecognized anticancer properties that has the potential to reveal new mechanisms and biological processes involved in carcinogenesis or drug resistance. We employed a titration-based paradigm (quantitative high-throughput screening or qHTS), where all compounds were tested at multiple concentrations for their effect on cell viability. Concentration-response curves (CRCs) were derived directly from the primary screen, and both potency and efficacy values were used to identify compounds with robust bioactivity profiles. We screened the NIH Chemical Genomics Center (NCGC) Pharmaceutical Collection (NPC) and Mechanism Interrogation Plate (MIPE) small molecule collections of approved and investigational compounds against these cell lines; and measured metabolically active cells after 48 hours of compound treatment as a proxy for cell viability.
# Assay Submitter: Nathalia J. Martinez, National Center for Advancing Translational Sciences, National Institutes of Health, Rockville, MD, USA; email: natalia.martinez@nih.gov
# [1] Shen, M et al. Quantitative high-throughput phenotypic screening of pediatric cancer cell lines identifies multiple opportunities for drug repurposing. Oncotarget 2017 Dec 19;9(4):4758-4772. PMID 29435139.
# The cells were obtained from University of North Carolina (UNC), Pediatric Preclinical Testing Program (PPT), and Coriell Institute (CI).
# qHTS cell viability assay:
# Cells were assayed in growth media at a density of 500-1,000 cells/well. Five microliters of cells were dispensed into 1,536-well, white, solid-bottom, TC-treated plates (Greiner Bio One) using a multidrop dispenser and incubated at 37 degrees C, 5% CO2, under a humidified atmosphere for 5 hours. Twenty-three nanoliters of compounds and controls (neutral control DMSO or positive control bortezomib at final concentration of 2.3 µM) were subsequently transferred by Kalypsys pintool. For primary screens, the MIPE collection was tested at 11-point dilutions (final concentrations range from 0.78 nM to 46 µM) and the NPC collection at 8-point dilutions (final concentrations range from 0.59 nM to 46 µM). Compounds tested in follow-up screens were assayed at 11-point dilutions. Cells were incubated for 48 hours, followed by addition of 3 µL of CellTiter-Glo (Promega). After a 15 min incubation at room temperature, samples were analyzed for luminescence intensity using a ViewLux High-throughput CCD imager equipped with clear filters.
# Potency means the concentration at half of the fitted maximal effect.
SMILES,"activity change, negative = cytotoxic",Potency
CC(C)c1c(CN(C)C(C)Cc2ccccc2)n(C)n(-c2ccccc2)c1=O (stereo not given),-29.1% (inactive),–
C[C@]12CC[C@@H]3c4ccc(OC(=O)N(CCCl)CCCl)cc4CC[C@H]3[C@@H]1CC[C@@H]2OP(=O)(O)O,16.2% (inactive),–
CCCCCCCCCC(=O)O[C@H]1CC[C@H]2[C@@H]3CCC4=CC(=O)CC[C@@H]4[C@H]3CC[C@]12C,23.3% (inactive),–
NC1=NC(=O)C(c2ccccc2)O1 (stereo not given),6.98% (inactive),–
CNCC(=O)c1ccc(O)c(O)c1,-16.6% (inactive),–
O=C(O)CCCc1ccc(N(CCCl)CCCl)cc1,–,9.44 µM (active)
O=C(CCCN1CCC2(CC1)C(=O)NCN2c1ccccc1)c1ccc(F)cc1,-12.7% (inactive),–
CCC(C)(C)c1ccc(O)cc1,7.41% (inactive),–
c1ccc2c(c1)sc1ccccc12,9.02% (inactive),–
CC[N+]1(CC)CCC(OC(=O)C(O)(c2ccccc2)c2ccccc2)C1 (stereo not given),11.9% (inactive),–
Clc1ccccc1N1CCNCC1,11% (inactive),–
C=CCC1([C@H](C)CCC)C(=O)NC(=O)NC1=O,6.19% [at 92.7 µM] (inactive),–
O=c1[nH]c2ccccc2n1C1CCNCC1,9.09% (inactive),–
COP(=S)(OC)Oc1ccc(S(=O)(=O)N(C)C)cc1,-1.97% (inactive),–
C[C@](O)(CS(=O)(=O)c1ccc(F)cc1)C(=O)Nc1ccc(C#N)c(C(F)(F)F)c1,–,2.96 µM (active)
C[C@H]1[C@@H]2Cc3ccc(O)cc3[C@@]1(C)CCN2C,-4.44% [at 231 µM] (inactive),–
C[C@]12CCC(=O)C=C1CC[C@@H]1[C@@H]2CC[C@]2(C)C(=O)CC[C@@H]12,-16.6% (inactive),–
CC(=O)C1CCOC1=O (stereo not given),10.2% (inactive),–
Clc1ccc(C(c2ccc(Cl)cc2)C(Cl)(Cl)Cl)cc1,-6.1% (inactive),–
CC(C)NC(C)C,11.3% (inactive),–

SMILES,"activity change, negative = cytotoxic",Potency
CN1CC[C@]23c4c5ccc(O)c4O[C@H]2[C@@H](O)CC[C@H]3[C@H]1C5,0.779% [at 92.7 µM] (inactive),–
COc1cc(OC)c(OC)cc1C=O,–,inactive
COc1cccc([C@@]2(O)CCCC[C@@H]2CN(C)C)c1,17.8% (inactive),–
C#CC(O)(C=CCl)CC (stereo not given),8.13% (inactive),–
CCN[C@@H](C)Cc1ccccc1,-1.81% [at 92.7 µM] (inactive),–
Cc1ncsc1CCCl,19% (inactive),–
CC(C)C[C@H](CN)CC(=O)O,-15.5% (inactive),–
C[C@]12CCC(=O)C=C1CC[C@@H]1[C@@H]2CC[C@@]2(C)[C@H]1CC[C@]2(C)O,-21.6% (inactive),–
CC(C)(C)NCC(O)c1cc(Cl)c(N)c(C(F)(F)F)c1 (stereo not given),-7.16% (inactive),–
CCN(CC)C(=O)[C@@H]1C=C2c3cccc4[nH]cc(c34)C[C@H]2N(C)C1,–,71.3 µM (active)
Nc1ccccc1C(=O)O,18.7% (inactive),–
CN(C)CCc1c[nH]c2cccc(OP(=O)(O)O)c12,-12.5% [at 92.7 µM] (inactive),–
CCN[C@@H](C)Cc1cccc(C(F)(F)F)c1,10% (inactive),–
c1ccc(N2CCNCC2)cc1,3.94% (inactive),–
COP(=S)(OC)Oc1cc(Cl)c(Cl)cc1Cl,11.9% (inactive),–
O=P1(N(CCCl)CCCl)NCCCO1 (stereo not given),9.9% (inactive),–
COP(=S)(OC)Oc1ccc(SC)c(C)c1,-11.3% (inactive),–
COc1cc(CCN)cc(OC)c1OC,-18.8% [at 92.7 µM] (inactive),–
C=C(C)[C@H]1CN[C@H](C(=O)O)[C@H]1CC(=O)O,12% (inactive),–
Clc1cccc(SC2CCNCC2)n1,-14.7% (inactive),–
